Test results: PubChem BioAssay (NCATS)
“And” between values parts separate entries of the source, which are not always exact repeats. Equal values may be shown once. Results filed as inconclusive are left out. The source made the active and inactive calls. Unless noted, the call rests on the fitted dose curve; in most records, active means well fitted curve in the direction sought with a large enough effect; inconclusive means small, poorly fitted or top-dose-only effect, or another doubt; inactive means no such curve, though single readings can be large; an effect the other way counts as inactive or inconclusive.

How the values were obtained:
[1] = Primary qHTS for inhibitors of nuclear receptor binding SET domain protein 2 (NSD2) in an isogenic RCH-ACV NSD2 p.E1099K mutant (9B) (AID 1645876); details: RCH-ACV NSD2 E1099K (9B) viability, CellTiter-Glo, 72 h; series mostly up to 44.9 µM; further: nearly all actives have a fitted effect of over 70% in size; on activity change, negative = viability loss: on the % scale 0 is the no-effect control and ±100 the full control effect
[2] = Primary qHTS for inhibitors of nuclear receptor binding SET domain protein 2 (NSD2) in an RCH-ACV wild type WT cells (2C) (AID 1645877); details: RCH-ACV (leukaemia line) NSD2 WT (2C) viability, CellTiter-Glo, 72 h; series mostly up to 44.9 µM; further: nearly all actives have a fitted effect of over 70% in size
[3] = target: Catechol O-methyltransferase (Homo sapiens) (UniProt P21964); experiment: Confirmatory Screen for Target Class Profiling of Small Molecule Inhibitors of Methyltransferases (AID 1745852; calls by dose curve; on activity change, negative = inhibition: on the % scale 0 is the no-effect control and ±100 the full control effect); details: MTase-Glo luminescence, SAH detection, recombinant enzyme; measured here: COMT max response; stronger effect = lower value
[4] = target: Guanidinoacetate N-methyltransferase (Homo sapiens) (UniProt Q14353); experiment: as above; details: MTase-Glo luminescence, SAH detection, recombinant enzyme; activity change, negative = inhibition: at 57.3 µM (top of the series) unless noted; series mostly up to 57.3 µM
[5] = target: Nicotinamide N-methyltransferase (Homo sapiens) (UniProt P40261); experiment: as above; details: MTase-Glo luminescence, SAH detection, recombinant enzyme; measured here: NNMT max response; stronger effect = lower value
[6] = target: Phenylethanolamine N-methyltransferase (Homo sapiens) (UniProt P11086); experiment: as above; details: MTase-Glo luminescence, SAH detection, recombinant enzyme; measured here: PNMT max response; stronger effect = lower value
Potency means the concentration at half of the fitted maximal effect.

Sequence of Phenylethanolamine N-methyltransferase (Homo sapiens) (P11086 whole entry, looked up): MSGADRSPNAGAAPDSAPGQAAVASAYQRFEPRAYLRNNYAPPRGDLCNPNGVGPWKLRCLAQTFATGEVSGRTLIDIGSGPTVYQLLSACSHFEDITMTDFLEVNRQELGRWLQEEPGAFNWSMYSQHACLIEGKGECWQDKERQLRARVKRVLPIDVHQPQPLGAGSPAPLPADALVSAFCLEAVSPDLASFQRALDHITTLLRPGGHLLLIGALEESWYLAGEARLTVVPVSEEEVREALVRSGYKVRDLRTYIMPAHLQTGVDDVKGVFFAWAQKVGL
Sequence of Catechol O-methyltransferase (Homo sapiens) (P21964 whole entry, looked up): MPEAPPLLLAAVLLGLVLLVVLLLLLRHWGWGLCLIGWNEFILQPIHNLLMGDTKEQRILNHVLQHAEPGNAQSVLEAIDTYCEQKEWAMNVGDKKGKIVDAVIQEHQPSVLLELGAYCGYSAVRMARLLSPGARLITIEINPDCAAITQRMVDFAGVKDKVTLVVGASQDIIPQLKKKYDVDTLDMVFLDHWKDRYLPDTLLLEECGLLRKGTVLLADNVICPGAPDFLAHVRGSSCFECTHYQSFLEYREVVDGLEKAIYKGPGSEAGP
Sequence of Nicotinamide N-methyltransferase (Homo sapiens) (P40261 whole entry, looked up): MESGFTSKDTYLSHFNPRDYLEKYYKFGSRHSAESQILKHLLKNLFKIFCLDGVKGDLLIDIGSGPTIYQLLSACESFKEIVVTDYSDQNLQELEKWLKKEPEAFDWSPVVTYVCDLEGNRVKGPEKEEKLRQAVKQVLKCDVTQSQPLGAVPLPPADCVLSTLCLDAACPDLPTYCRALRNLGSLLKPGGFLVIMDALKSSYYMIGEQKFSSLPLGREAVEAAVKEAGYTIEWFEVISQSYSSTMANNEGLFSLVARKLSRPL

Compound	Potency [1]	Potency [2]	activity [3]	activity change, negative = inhibition [4]	activity [5]	activity [6]	activity change, negative = viability loss [1]	outcome [2]	Potency [4]
CC(C)(O)/C=C1/C(=O)C(C)(C)C(=O)C(C)(C)C1(O)O[C@@H]1O[C@H](COC(=O)c2cc(O)c(O)c(O)c2)[C@@H](O)[C@H](O)[C@H]1O (stereo partly specified)	inactive	inactive	-56.9%	-2.31% [at 19.1 µM]	-1.53%	-0.785%	–	–	–
CC1(CO)CC[C@]2(C(=O)O[C@@H]3O[C@H](CO)[C@@H](O)[C@H](O)[C@H]3O)CC[C@]3(C)C(=CCC4[C@@]5(C)C[C@H](O)[C@H](O[C@@H]6OC[C@@H](O)[C@H](O)[C@H]6O)[C@@](C)(CO)C5CC[C@]43C)C2C1 (stereo partly specified)	–	–	-56.9%	0.83% [at 19.1 µM]	2.23%	2.01%	1.64% [at 9.23 µM] (inactive)	inactive [at 9.23 µM]	–
C=C1CC/C=C(/CO)C(=O)C[C@@H]2[C@@H]1CC2(C)C	inactive	inactive	–	–	–	–	–	–	–
CC(C)(O)C1=CCC23COC(C2)C(O)(C(=O)O)CCC13 (stereo unspecified)	inactive	inactive	–	–	–	–	–	–	–
O=C(O)CCc1cccc(O[C@@H]2O[C@H](CO)[C@@H](O)[C@H](O)[C@H]2O)c1O	inactive	inactive	-71.6%	0.429%	0.392%	-5.98%	–	–	–
CC1(C)CC[C@]2(C(=O)O[C@@H]3O[C@H](CO)[C@@H](O)[C@H](O)[C@H]3O)CC[C@]3(C)C(=CCC4[C@@]5(C)C[C@@H](O)[C@H](O)[C@@](C)(CO)C5CC[C@]43C)C2C1 (stereo partly specified)	inactive	inactive	-71.4%	-8.61% [at 19.1 µM]	-8.27%	-4.38%	–	–	–
CC1(C)CCC2(C(=O)OC3OC(COC4OC(CO)C(O)C(O)C4O)C(O)C(O)C3O)CCC3(C)C(=CCC4C5(C)CCC(O)C(C)(C(=O)O)C5CCC43C)C2C1O (stereo unspecified)	–	–	-59.6%	2.03% [at 19.1 µM]	-5.22%	-5.74%	0.116% [at 9.23 µM] (inactive)	inactive [at 9.23 µM]	–
COC(=O)C1=COC(OC2OC(CO)C(O)C(O)C2O)C2C1CC(OC(=O)C(O)CC(=O)O)C2C (stereo unspecified)	inactive	inactive	-63.4%	1.08% [at 29.8 µM]	1.84%	1.07%	–	–	–
COC12CC3C(C(C)C1=CC(=O)O2)C(O)C(OC(C)=O)C1C(C)(C)C(OC(C)=O)CCC31C (stereo unspecified)	inactive	inactive	–	–	–	–	–	–	–
CCc1nc(C(N)=O)c(Nc2ccc(N3CCC(N4CCN(C)CC4)CC3)c(OC)c2)nc1NC1CCOCC1	1.13 µM (active) and 2.63 µM (active)	1.13 µM (active) and 2.63 µM (active)	-34.5%	–	-16.4%	-59.8%	–	–	26.6 µM (active)
CCOc1ccc(-c2ccc(Cn3c(CC(C)(C)C(=O)O)c(SC(C)(C)C)c4cc(OCc5ccc(C)cn5)ccc43)cc2)cn1	inactive	inactive	-2.5% and 0.78%	-0.671%	-21.6% and -9.46%	-31.2% and -7.43%	–	–	inactive
C/C=C(\C)C(=O)O[C@H]1[C@@H](O[C@]2(COC(=O)CC(C)C)O[C@H](COC(=O)C(C)C)[C@@H](OC(C)=O)[C@@H]2O)O[C@H](COC(C)=O)[C@@H](O)[C@@H]1O	inactive	inactive	-75.6%	0% [at 19.1 µM]	2.56%	-1.49%	–	–	–
C[C@@H]1O[C@@H](O[C@H]2[C@H](OC(=O)C34CCC(C)(C)CC3C3=CCC5C6(C)CC(O)C(O[C@@H]7O[C@H](CO)[C@@H](O)[C@H](O)[C@H]7O)C(C)(C(=O)O)C6CCC5(C)C3(CO)CC4)O[C@H](C)[C@H](O)[C@@H]2O)[C@H](O)[C@H](O)[C@H]1O[C@@H]1OC[C@@H](O)[C@H](O)[C@H]1O (stereo partly specified)	–	–	-46%	-4.58% [at 19.1 µM]	-3.41%	-2.81%	3.3% [at 9.23 µM] (inactive)	inactive [at 9.23 µM]	–
COc1cc(C2Oc3c(OC)cc(/C=C/C(=O)OC[C@H]4O[C@@H](OC(C)(C)C(=O)O)[C@H](O)[C@@H](O)[C@@H]4O)cc3C2CO)ccc1O (stereo partly specified)	inactive	inactive	-69.3%	-2.88% [at 19.1 µM]	-0.56%	-7.93%	–	–	–
CC1CC(=O)C2=C(O1)OC1(C)CCC3C(C)(C)C=CC(=O)C3(C)C1C2 (stereo unspecified)	inactive	inactive	-45.9%	-4.08%	-84.9%	-3%	–	–	–
CC1(C)O[C@@]2(C)CC[C@@H]1C[C@@H]2OC1OC(CO)C(O)C(O)C1O (stereo partly specified)	inactive	inactive	-67.5%	2.82%	4.92%	0.858%	–	–	–
C=C1[C@H]2[C@H](O[C@@H]3O[C@H](COC(=O)/C=C/c4cc(OC)c(O)c(OC)c4)[C@@H](O)[C@H](O)[C@H]3O)OC=C(C(=O)O)[C@H]2C[C@@H]1O	inactive	inactive	-50.9%	0% [at 19.1 µM]	0%	5.16%	–	–	–
